The panel holds about 83,000 compounds, 20% with a hit somewhere; the sample as a whole holds those more often.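 Cell lines were cultured in 96-well plates, exposed to a single compound concentration, and assessed for percent growth 48 hours later.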 Unmarked numbers belong to inactive results. Activity calls are given as the source filed them. Rule for the calls: active = growth percent below 10; inactive = the rest.

Holding throughout (experiment): NCI-60 one-dose screen, 48 h (100 = growth as untreated, 0 = no growth, -100 = all killed)
Conditions in all cases: 10 µM unless noted

Test [1] deals with DU-145 prostate.
Test [2] relates to K-562 leukemia.
The subject of test [3] is MALME-3M melanoma.
The test system of test [4] is MDA-MB-231 breast.
The subject of test [5] is RXF 393 renal.
For test [6], the system named is SF-268 CNS.
Test [7] has as its system SF-295 CNS.
Test [8] deals with SF-539 CNS.
Test [9] deals with UACC-257 melanoma.
In test [10] the test system is M14 melanoma.
In test [11] the test system is HCT-15 colon.
The test system of test [12] is HT29 colon.
The test system of test [13] is SNB-75 CNS.
In test [14] the test system is SNB-19 CNS.
The test system of test [15] is PC-3 prostate.
Test [16] deals with SK-MEL-5 melanoma.
Test [17] has as its system UACC-62 melanoma.
The subject of test [18] is LOX IMVI melanoma.
The test system of test [19] is SK-MEL-28 melanoma.
The subject of test [20] is U251 CNS.

`Clc1c(Cl)[n+](Cc2ccc3ccccc3c2)cn1Cc1ccc2ccccc2c1`: the growth in test [1] was 32.6%; in [2] it was -3.01% (active); in [3], -14.1% (active); in test [4], 7.04% (active); in test [5], -7.52% (active); in test [6], 20.8%. Further, the growth in test [7] is 45.6%; in test [8] it was 58.6%; in test [9] it was -37.7% (active); in test [10], -31.9% (active); in [11], 75.1%; in [12] it was -69.4% (active). In addition, the growth was 10.3% in test [13]; 26.8% in test [14]; 3.79% (active) in test [15]; -79.7% (active) in [16]; -42.8% (active) in [17]; -21.4% (active) in [18]. Further, the growth in test [19] is 16.1%.

`O=C(NC(Cc1nnc2n(Cc3ccccc3)c(=O)c3c4c(sc3n12)CCCC4)c1ccccc1)c1ccccc1` (centres undefined): the growth in test [1] is 115%; in test [2], 91%; in test [3] it was 103%; in test [4] it was 94%; in test [5], 79.4%; in test [6], 89.5%. Further, the growth in test [7] is 108%; in test [8], 111%; in test [9], 101%; in test [10], 86.9%; in test [11], 138%; in test [12] it was 106%. Further, the growth in test [13] is 81.3%; in test [14], 99.1%; in test [20] it was 111%; in test [16], 96.1%; in [17] it was 85.9%; in test [18], 109%. In test [19], the growth is 110%.

Regarding `COc1ccc(C(=O)N2c3ccccc3Sc3ccccc32)c(C(F)(F)F)c1`, the growth in test [1] is 14.2%; in [2], -7.9% (active); in [3], 59.7%; in test [4] it was 23.9%; in test [5], 15.4%; in test [6] it was 35.2%. The growth in [7] was 5.14% (active); in [8], -10.1% (active); in test [9] it was 61.5%; in [10] it was 2.2% (active); in [11], 18%; in [12] it was 3.4% (active). The growth in test [13] was 29.3%; in test [14], 30.8%; in test [20], 19%; in [16], 5.29% (active); in test [17], 31.6%; in test [18], 16.7%. The growth in [19] was 52%.

Turning to `COc1ccc(CNc2c3ccccc3nc3ccccc23)c(OC)c1`, the growth in test [1] was 49.4%; in test [2], 13.2%; in test [3], 67%; in test [4], 43.6%; in [5], 33.4%; in test [6], 65.7%. In addition, the growth in test [7] is 36.3%; in test [8], 14.6%; in test [9] it was 74.6%; in [10] it was 43.8%; in test [11], 26%; in [12], 13.8%. Besides, the growth in test [13] is 64.5%; in [14] it was 33.5%; in [20], 41.8%; in test [16], 70.3%; in [17], 54.5%; in test [18] it was 17.7%. Also, the growth in test [19] was 69.3%.

As to `C=CCC(CCCC)(C(=O)OCC)C(=O)OCC`, the growth in [1] was 121%; in test [2], 104%; in [3], 106%; in test [4], 105%; in test [5], 105%; in [6], 113%. Further, the growth in test [7] is 113%; in test [8], 100%; in [9] it was 100%; in test [10], 96.8%; in test [11] it was 96%; in test [12] it was 102%. Further, the growth in test [13] was 77.2%; in [14], 99%; in test [15], 94.8%; in [16], 113%; in test [17] it was 99.6%; in test [18] it was 99.7%. Moreover, the growth in test [19] is 115%.

Consider `O=[N+]([O-])c1cc(NS(=O)(=O)c2ccccc2)ccc1NS(=O)(=O)c1ccccc1`, for which the growth in test [1] was 87.1%; in test [2] it was 125%; in [3], 155%; in test [4], 91%; in test [5], 134%; in test [6], 106%. For the same compound, the growth in [7] is 133%; in test [8], 118%; in test [9] it was 95%; in test [10], 88.5%; in test [11] it was 72.1%; in [12], 84.6%. Further, the growth is 125% in [13]; 108% in test [14]; 80.7% in test [15]; 99.4% in test [16]; 85.7% in test [17]; 99% in test [18]. The growth in [19] was 111%.

On to `Cc1c(CN)cc(-c2ccc(Cl)cc2)n1-c1ccccc1`, for which the growth was 89.2% in test [1]; 66.1% in test [2]; 107% in [3]; 87.1% in [4]; 84.6% in [5]; 86.4% in test [6]. Besides, the growth in test [7] was 87.7%; in [8], 93.7%; in test [9], 91.1%; in test [10], 82.8%; in [11], 80.9%; in test [12], 103%. In addition, the growth in [13] was 78.5%; in test [14], 84.7%; in test [15], 89.4%; in test [16], 82.4%; in test [17] it was 57%; in test [18] it was 67%.

`O=C1Nc2c(C(=O)O)cccc2/C1=N/c1n[nH]c(=S)s1`: the growth in test [1] is 98.5%; in test [2], 41.3%; in test [3], 105%; in test [4], 86.2%; in test [5], 112%; in [6] it was 83.3%. The growth is 94.7% in test [7]; 91.9% in test [8]; 99.6% in [9]; 90.9% in test [10]; 88.8% in test [11]; 105% in test [12]. The growth in test [13] is 98.8%; in [14], 95.1%; in test [20], 84.9%; in [16], 102%; in test [17], 49.6%; in [18] it was 61.2%. Further, the growth in test [19] was 107%.

Take `CC(C)N1C(=O)/C(=c2\sc3n(c2=O)C2C(NN=3)N(C)C(=O)N2C)c2ccccc21` (centres undefined): the growth in test [1] was 84.3%; in [2], 27%; in [3] it was 53.2%; in test [4], 90.9%; in test [5] it was 57.3%; in [6], 74.9%. The growth was 50.1% in [7]; 49.2% in test [8]; 50% in test [9]; 44.9% in [10]; 37.8% in [11]; 31.3% in test [12]. The growth in test [13] was 4.34% (active); in test [14] it was 61.9%; in test [15], 55%; in [16] it was 48.8%; in test [17] it was 33.4%; in test [18], 56.6%. Besides, the growth in test [19] was 64%.

Turning to `CC(=C(c1ccc(OCCN2CCCCC2)cc1)c1ccc(OCCN2CCCCC2)cc1)c1ccc(Cl)cc1`, the growth in test [1] is -92.8% (active); in [2], -65.7% (active); in test [3], -84.3% (active); in test [4], -85.1% (active); in [5] it was -78.8% (active); in test [6], -77.2% (active). Further, the growth was -92.1% (active) in test [7]; -94.9% (active) in [8]; -82.1% (active) in test [9]; -81.9% (active) in test [10]; -88.3% (active) in test [11]; -86.3% (active) in [12]. For the same compound, the growth in test [13] was -97.3% (active); in test [14] it was -91.2% (active); in [20], -90.7% (active); in test [16], -96.9% (active); in test [17], -76.9% (active); in test [18], -94.5% (active). In test [19], the growth was -96.1% (active).

Consider `NNCCc1ccc(NC(=O)CCCc2ccc(C(=O)Nc3ccccc3N)cc2)cc1`, for which the growth in test [1] was 90.7%; in [2] it was 43.5%; in [3], 56.9%; in test [4], 67.5%; in [5], 75.2%; in test [6], 72.3%. Also, the growth is 69% in test [7]; 60.8% in test [8]; 41.4% in test [9]; 72% in test [10]; 96.8% in test [11]; 51.1% in test [12]. In addition, the growth is 68.2% in [13]; 85.5% in test [14]; 55.1% in [15]; 57.1% in test [16]; 49.2% in test [17]; 63.7% in test [18]. Further, in [19], the growth is 75.6%.

For `O=C1c2cccc3cccc(c23)C(=O)N1C/C=C/c1ccc2c3c(cccc13)C(=O)N(CCO)C2=O`, the growth was 70.4% in test [1]; 79.9% in test [2]; 75.5% in test [3]; 62.1% in test [4]; 27.9% in test [5]; 87.7% in test [6]. The growth in test [7] was 76.5%; in test [8], 72.7%; in [9], 79.8%; in test [10], 87.8%; in [11] it was 75.3%; in [12] it was 87%. Also, the growth is 58.6% in test [13]; 88% in test [14]; 51.2% in [15]; 89.9% in [16]; 91.4% in test [17]; 87.3% in test [18]. For the same compound, the growth in test [19] was 84.9%.

As for `Cc1ccc(NC(=O)Cn2c(Br)nc3c2c(=O)n(C)c(=O)n3C)cc1`, the growth was 44.1% in test [1]; 51.6% in [2]; -36% (active) in [3]; -19.2% (active) in test [4]; -3.2% (active) in test [5]; 56.1% in test [6]. Besides, the growth in [7] was 0.92% (active); in test [8], 1.55% (active); in test [9], 62.2%; in test [10], 43.1%; in test [11] it was 45.8%; in test [12] it was 55.2%. The growth was 5.65% (active) in test [13]; 50.7% in [14]; 30.3% in test [15]; 25.6% in test [16]; 45.5% in test [17]; -9.57% (active) in [18]. In [19], the growth was 52%.

With `COc1ccc(/C=C2\CN(C(=O)C(Cl)Cl)C/C(=C\c3ccc(OC)cc3)C2=O)cc1`, the growth is -11.2% (active) in [1]; 2.32% (active) in test [2]; -33.9% (active) in test [3]; 3.8% (active) in test [4]; -68.2% (active) in [5]; 23.6% in [6]. In addition, the growth is -25.1% (active) in test [7]; -40% (active) in test [8]; 22.8% in test [9]; -39% (active) in test [10]; -14.4% (active) in [11]; 5.9% (active) in test [12]. The growth was 21% in test [13]; -10.9% (active) in test [14]; -68.2% (active) in test [20]; -41% (active) in test [16]; -66% (active) in test [17]; -77.8% (active) in test [18]. The growth in test [19] is -12.5% (active).

With `COC(=O)C(Cc1ccccc1)NC(=O)c1ccc(NC(=O)c2[nH]c(C)c(Cl)c2Cl)c(OC(C)C)c1` (centres undefined), the growth in test [1] was 77.6%; in test [2] it was 42.1%; in [3] it was 71.4%; in [4], 66.3%; in test [5] it was 128%; in test [6], 86.4%. Moreover, the growth was 87.5% in [7]; -17.9% (active) in [8]; 101% in test [9]; 51.3% in test [10]; 40.5% in test [11]; 58% in test [12]. The growth in test [13] is 62.6%; in test [14], 42.8%; in [15] it was 11.4%; in [16], 97.7%; in test [17], 90.6%; in test [18], 34.1%. In test [19], the growth is 102%.

Values taken from PubChem BioAssay (NCI).
